# Measurements published in paper PMC5540273 (PLoS ONE, 2017).
# Key:
# Details in all cases: concentration: 1 μM, replicates: in singlicate; n = 1
# [1] = system: PIK3CG
# [2] = system: T1, PIK4CB
# T1 construct: gene PI4KB
# [3] = system: PIKFYVE
# [4] = system: PIM1
# [5] = system: PIM2
# [6] = system: PIM3
# [7] = system: PIP5K1A
# [8] = system: PIP5K1C
# [9] = system: PIP5K2B
# [10] = system: T2, PIP5K2C
# T2 construct: gene PIP4K2C
# [11] = system: T3, PKAC-alpha
# T3 construct: gene PRKACA
# [12] = system: T4, PKAC-beta
# T4 construct: gene PRKACB
# [13] = system: PKMYT1
# [14] = system: PKN1
# [15] = system: PKN2
# [16] = system: PLK1
# [17] = system: PLK2
# [18] = system: PLK3
# [19] = system: PLK4
# [20] = system: PRKCD
# 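Note: KINOMEscan kinase panel screen.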
SMILES,%Inh [1] [%],%Inh [2] [%],%Inh [3] [%],%Inh [4] [%],%Inh [5] [%],%Inh [6] [%],%Inh [7] [%],%Inh [8] [%],%Inh [9] [%],%Inh [10] [%],%Inh [11] [%],%Inh [12] [%],%Inh [13] [%],%Inh [14] [%],%Inh [15] [%],%Inh [16] [%],%Inh [17] [%],%Inh [18] [%],%Inh [19] [%],%Inh [20] [%]
CCC(=O)c1c(-c2ccccc2)c2cc(Cl)ccc2c(=O)n1Cc1cc(S(C)(=O)=O)n(CC(F)F)n1,0,0,0,0,0,0,2,9,0,0,0,0,0,0,0,0,24,13,0,9
CCn1c(-c2ccoc2)nc2cnccc21 [SB-733887],0,20,3,0,0,36,11,0,0,32,0,0,0,7,0,5,0,0,15,0
Nc1nc(-c2ccccc2F)c(-c2ccnc3ccccc23)s1 [GW560459],0,0,0,0,0,3,13,46,4,59,0,3,0,3,0,2,0,0,0,0
CN1C(=O)C(Nc2ccccc2)=C(c2ccccc2)C1=O [SB-300079],10,0,9,0,0,0,42,23,0,20,2,0,2,0,0,4,12,16,0,7
Cc1ccc(-c2ccc3c(ccc4sc5c(c43)NC[C@@H](C)N=C5N(C)C)n2)cn1,0,0,42,0,0,0,0,0,0,0,0,0,0,0,0,0,0,0,0,0
C[C@@H]1CC[C@H](C(=O)NC2CCCCC2)CN1c1cc(-c2ccc3c(N)n[nH]c3c2)nc(N)n1 [GSK2291363],0,0,0,22,0,8,100,53,52,30,32,18,6,0,0,8,0,0,0,8
COc1cccc(-n2cnc3c(N)ncnc32)c1 [SKF-97416],44,41,41,20,14,24,2,13,0,0,11,20,10,0,24,58,43,18,21,6
Cc1cccc(-c2nc(Nc3ccc4c(cnn4C)c3)c3ccccc3n2)n1 [GW876731],0,26,91.5,8,1,21,0,0,0,0,0,14,4,55,33,7,0,0,13,5
Nc1ncnc2c1ncn2-c1cccc2ccccc12 [SKF-97184],3,0,40,0,32,0,0,11,0,0,10,0,0,0,0,28,18,9,0,16
CCc1nc(-c2cccc(C)c2)c(-c2ccncc2)s1,0,0,39,17,0,29,0,36,19,25,0,7,8,6,0,0,0,14,0,0
COc1ccc(CNC(=O)NC2CCN(c3ccnc(Nc4ccc(F)cc4)n3)C2)cc1 (stereo not drawn) [GSK1379706],7,17,0,12,0,0,44,63,20,54,0,0,10,14,0,10,0,0,19,0
CCC(=O)c1c(-c2ccccc2)c2cc(Cl)ccc2c(=O)n1Cc1cc(S(C)(=O)=O)n(CCC(C)(C)O)n1,17,0,0,15,2,16,0,0,20,0,0,0,0,0,0,0,0,8,24,0
CCCC(=O)Nc1n[nH]c2ncc(-c3cccc4ccccc34)cc12 [SB-642057],10,39,0,10,0,2,0,34,0,13,0,0,22,19,0,0,0,1,13,0
Cl.c1ccc(Cn2cnc3cc(Nc4ncnc5ccccc45)ccc32)cc1 [GW272142],0,0,6,0,0,0,0,38,0,17,0,0,0,0,0,0,0,0,0,0
FC(F)(F)c1ccc(-c2ncn(CCCN3CCOCC3)c2-c2ccncc2)cc1 [SB-217780],34,0,0,15,0,13,0,36,0,27,0,10,0,43,48,5,0,0,3,87
COc1cc(Nc2nccc(N3CCC(NC(=O)C(C)c4ccc(Cl)cc4)C3)n2)cc(OC)c1OC (stereo not drawn) [GSK1379757],2,0,0,0,0,0,42,35,3,79,0,0,0,19,0,0,0,0,0,0
O=C(Nc1n[nH]c2cc(-c3ccccc3F)ccc12)C1CC1 [SB-733371],6,0,10,0,0,0,32,0,24,0,0,20,0,0,14,0,0,3,9,0
COc1ccc(Nc2nccc(N3CCC(NS(=O)(=O)c4ccc(NC(C)=O)cc4)C3)n2)cc1 (stereo not drawn) [GSK1379729],11,14,11,0,0,0,0,49,9,62,6,0,12,37,2,12,0,0,8,0
Nc1ncnc2c1ncn2-c1cccc(F)c1 [SKF-97560],14,14,17,1,18,0,6,0,9,0,21,0,0,4,0,34,22,25,9,1
Cc1c(Cn2c(C)nn3c(=O)cc(N4CCO[C@H](C)C4)nc23)cccc1C(F)(F)F [GSK2373690],21,0,0,0,0,0,0,13,12,9,0,11,11,0,0,0,0,0,0,0
COC(=O)c1c(-c2ccccc2)c2cc(Br)ccc2c(=O)n1Cc1ccc(S(C)(=O)=O)cc1,1,5,0,9,14,9,19,0,23,0,11,0,0,1,0,0,17,15,32,0

SMILES,%Inh [1] [%],%Inh [2] [%],%Inh [3] [%],%Inh [4] [%],%Inh [5] [%],%Inh [6] [%],%Inh [7] [%],%Inh [8] [%],%Inh [9] [%],%Inh [10] [%],%Inh [11] [%],%Inh [12] [%],%Inh [13] [%],%Inh [14] [%],%Inh [15] [%],%Inh [16] [%],%Inh [17] [%],%Inh [18] [%],%Inh [19] [%],%Inh [20] [%]
CCn1c(-c2nonc2N)nc2ccccc21 [SB-693162/GW549034],0,29,0,0,0,8,23,8,0,0,0,0,0,0,0,62,21,34,30,0
O=C(NCCNc1ccnc(Nc2ccc(F)cc2)n1)Nc1ccc2c(c1)OCO2 [GSK1379882],10,17,8,21,0,11,7,66,0,24,0,0,0,23,0,4,0,0,4,0
Cc1nc(N(C)[C@H]2CN(C(=O)CC#N)CC[C@H]2C)c2cc[nH]c2n1,0,0,2,0,0,0,0,0,0,0,17,0,4,0,12,0,5,0,0,2
COc1cc2nccc(Nc3cccc(Oc4ccccc4)c3)c2cc1OC.Cl [GW284543],0,0,29,0,0,0,0,48,18,8,0,10,0,0,0,0,0,0,0,5
CCC(=O)c1c(-c2ccccc2)c2cc(Cl)ccc2c(=O)n1Cc1ccc(C(=O)O)cc1,0,0,0,0,0,0,18,15,0,16,0,0,1,0,0,0,7,0,0,0
COC(=O)c1c(-c2ccccc2)c2cc(Br)ccc2c(=O)n1Cc1ccc(NC(=O)CCC(=O)O)cc1,7,0,5,4,24,3,4,0,35,0,33,0,10,0,0,0,14,5,15,0
COc1cc2nccc(Nc3ccc(OCc4ccc(NC(C)=O)cc4)cc3)c2cc1OC.Cl [GW440135],7,4,0,8,0,0,15,32,22,25,0,0,0,44,0,12,0,0,0,11
Nc1n[nH]c2ncc(-c3ccccc3)cc12 [SB-517081],0,0,0,12,0,0,0,38,9,23,0,0,2,0,0,0,11,0,15,0
Cc1nnc(-c2ccc(C)c(-c3ccc(C(=O)O)cc3)c2)o1 [GW608005],0,0,0,18,0,0,0,6,0,0,0,0,0,28,0,0,0,0,0,0
O=c1cc(N2CCOCC2)nc2n(Cc3ccc(F)c(Cl)c3)ccn12 [GSK2297099],23,20,0,11,0,19,0,0,0,0,0,0,10,11,0,54,0,6,0,0
CN(C)c1cc(-c2ccc3c(N)n[nH]c3c2)nc(N)n1 [GSK2219329],0,0,0,14,0,0,0,19,0,0,32,0,0,0,0,0,0,0,0,0
OCCCNc1nccc(-c2c(-c3cccc(C(F)(F)F)c3)nn3cc(C(F)(F)F)ccc23)n1 [GW630813],0,0,0,9,0,0,30,66,2,38,0,0,0,0,0,0,0,0,12,0
CCS(=O)c1ccc(-c2coc3ccc(-c4nnc(C)o4)cc23)cc1 (stereo not drawn),0,19,3,6,27,11,0,13,0,93,0,18,0,0,16,0,0,14,5,4
Nc1nccc2scc(-c3ccc4c(c3)CCN4C(=O)Cc3ccccc3)c12 [GSK2576924],5,20,0,20,0,3,3,29,15,13,8,0,1,0,0,6,1,0,6,0
Cn1c(=O)c(F)c(Nc2ccc(I)cc2F)c2c(=O)n(OC[C@H](O)CO)cnc21,0,0,6,5,13,0,11,22,9,12,10,35,0,0,0,14,0,0,4,4
O=C(Nc1ccc2c(c1)OCO2)NC1CCN(c2ccnc(NCc3ccc(F)cc3)n2)CC1 [GSK1379859],0,2,0,8,0,0,0,19,2,0,12,0,0,0,0,0,0,0,9,7
COc1cc(OC)cc(-c2cc3cnc(N)nc3nc2NC(=O)NC(C)(C)C)c1,5,0,44,0,0,0,37,0,0,0,0,0,0,0,22,0,0,0,0,0
Cc1ccc(Oc2ccc(Nc3ncnc4cc[nH]c34)cc2C)cn1,7,42,1,41,7,36,7,0,0,0,19,0,8,50,0,50,12,11,20,5
CCc1ccc(-c2ccc3c(c2)-c2nn(C)cc2S(=O)(=O)N3C)cc1,0,0,16,0,12,0,0,35,0,9,0,0,0,0,0,8,0,56,0,14
Cc1cccc(-c2cc(-c3c[nH]nc3-c3ccccn3)ccn2)c1 [GW679395],0,0,0,20,0,0,35,54,0,39,0,0,1,0,0,0,0,0,0,0
CN1C(=O)C(Nc2cc(Cl)c(O)c(Cl)c2)=C(c2ccc(Cl)cc2)C1=O [SB-404321],10,36,24,0,0,0,0,27,0,30,0,0,0,0,0,0,0,0,0,0
